# According to paper PMC7819943, “Rice protein-binding microarrays: a tool to detect cis-acting elements near promoter regions in rice”:
# Over roughly 68,000 sequences, “fluorescence intensity (a.u.)” has its median near 9,100; the highest 2% begin near 16,000. The list comes from a sample in which the highest values are over-represented; it also holds similar and randomly drawn sequences.
# Target: OsWRKY34 (Oryza sativa, UniProt Q0JBA9 1-250)
# Assay: protein-binding microarray (RPBM); PBS, 2% BSA, 51.3 ng/ul salmon testes DNA, 50 uM zinc acetate, 200 nM TF, 25 C, 1 h; high values mean tight binding
# Conditions: protein: recombinant; tags: N-terminal polyhistidine and DsRed monomer fusion (pET32a); label: CyDye5-dUTP incorporated in the synthesized complementary strand; 3' TTTTT single-stranded linker to array surface; dsDNA, one strand shown
# Method in brief: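 Using Ni–NTA, transcription factors fused N-terminally to polyhistidine and DsRed were purified after expression in E. coli BL21-CodonPlus. These were incubated at 200 nM with a blocked, double-stranded custom Agilent array for 1 h at 25 °C in a buffer containing 50 µM zinc acetate, and the array was washed. The binding signal is per-feature fluorescence intensity (arbitrary units) on an Axon 4000B scanner.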
# Chain of OsWRKY34 (Q0JBA9 entry or part of it): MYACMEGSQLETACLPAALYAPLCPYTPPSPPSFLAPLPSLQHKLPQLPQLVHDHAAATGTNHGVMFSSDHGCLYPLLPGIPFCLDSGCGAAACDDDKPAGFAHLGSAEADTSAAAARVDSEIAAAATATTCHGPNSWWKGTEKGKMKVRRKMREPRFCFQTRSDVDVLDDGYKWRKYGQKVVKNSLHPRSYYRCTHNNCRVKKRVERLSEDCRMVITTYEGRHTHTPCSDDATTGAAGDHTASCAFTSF
row,Sequence,binding signal
1,CTCCATCGCTTCGCTCTTCGCCGGATCTAGCACCGACGGTCGGAGTCACCTAGTGCAG,9000 fluorescence intensity (a.u.)
2,GTTCTCGATGTGTTCTAAAATTTTGTTGTTTATAATTTTTCGGAGTCACCTAGTGCAG,8190 fluorescence intensity (a.u.)
3,TTTCTTGATTAGGGTTTGAATTCATATTACTAACTTTCCTCGGAGTCACCTAGTGCAG,8450 fluorescence intensity (a.u.)
4,ACTGTTCGTCTTATTTAAAATTTTTTAAATATTATTTATACGGAGTCACCTAGTGCAG,12300 fluorescence intensity (a.u.)
5,CTCGTCGTCTCCTCCGCTCCTTGCGCCATCTCGCGGCTGACGGAGTCACCTAGTGCAG,11500 fluorescence intensity (a.u.)
6,ATTGTCCATGATGTTCTTCCTTTTCTTTTTCGTTGTCAAACGGAGTCACCTAGTGCAG,10300 fluorescence intensity (a.u.)
7,CCGCTGGCCCTTGTTGACACCTTGACTACGAAATGTATTCCGGAGTCACCTAGTGCAG,8980 fluorescence intensity (a.u.)
8,GTCGTTCGCTCTTTTATCCTTTTCGGACAATTTCACTTTCCGGAGTCACCTAGTGCAG,19200 fluorescence intensity (a.u.)
9,CCTTTCCAAGTCGGTCGGGGTAGCTGGGTTGTCTCGCCGGCGGAGTCACCTAGTGCAG,12300 fluorescence intensity (a.u.)
10,ATCTTTTTCTACTATCACTATATCATATTCTATTTTTTTTCGGAGTCACCTAGTGCAG,10500 fluorescence intensity (a.u.)
11,GGGATGTGGCGGGCGGTGGGTCCAGGGAGGAGGAGGAGAACGGAGTCACCTAGTGCAG,15000 fluorescence intensity (a.u.)
12,GCACAAGGCAGATGGAGGTTGTACAGCTATTATTATTTCACGGAGTCACCTAGTGCAG,8380 fluorescence intensity (a.u.)
13,CATCGGATATTGTATTATGGTGTTGTATGGGTTGTTCGGGCGGAGTCACCTAGTGCAG,14000 fluorescence intensity (a.u.)
14,TTGACACTGTTGACTTTTTAATATATGTTTGACTGTTCGTCGGAGTCACCTAGTGCAG,20400 fluorescence intensity (a.u.)
15,ACAACACGCCGCCTCGCCTGCCCATCCCGTCCAACCCACGCGGAGTCACCTAGTGCAG,9200 fluorescence intensity (a.u.)
16,AAACCTCGCATGCCAATAGTTGGGAACGCCGGGGCGGGGTCGGAGTCACCTAGTGCAG,9340 fluorescence intensity (a.u.)
17,AACAGGCATGGTTTCCTTCGTCGTTTCTACTAGCAGTTGCCGGAGTCACCTAGTGCAG,11900 fluorescence intensity (a.u.)
18,GGTTAGAGATACATACATATTATACCTGATTCACCTCACTCGGAGTCACCTAGTGCAG,8060 fluorescence intensity (a.u.)
19,CGCCTCGCGGCAGGCAGCCGAGCTGTCTCCAACCGTGCCGCGGAGTCACCTAGTGCAG,37300 fluorescence intensity (a.u.)
20,TTATTTTTCGTTCCTTCTTTTTTTCTCTCTCACTTTTCTCCGGAGTCACCTAGTGCAG,11300 fluorescence intensity (a.u.)
21,CCCCACATTTTCTTTCACCTTCTCTTCCATTCCACCTCTCCGGAGTCACCTAGTGCAG,10100 fluorescence intensity (a.u.)

row,Sequence,binding signal
1,TTTCGATTGTTGTTTATTTTCCAGCATTAGTTTTTAAATCCGGAGTCACCTAGTGCAG,8320 fluorescence intensity (a.u.)
2,GAGTAGTAAGTTATATCCCTCAACCATTTCACTTCACACACGGAGTCACCTAGTGCAG,9600 fluorescence intensity (a.u.)
3,CTTCTCTCCTCTCCGCTGTGGTTTCTTGCTGGTTCTTGGACGGAGTCACCTAGTGCAG,10400 fluorescence intensity (a.u.)
4,GGGAAGACGGTGGGGCGGGGACAGAGGTAGGGGAAGGAGGCGGAGTCACCTAGTGCAG,12600 fluorescence intensity (a.u.)
5,ACGCAGGGGAGGGAGGGAGCGGTGGTGGTGGCGGCGGCGCCGGAGTCACCTAGTGCAG,14000 fluorescence intensity (a.u.)
6,GAGATATCGTTGACTTTTAGCATAACATAGACCATTCAGCCGGAGTCACCTAGTGCAG,18300 fluorescence intensity (a.u.)
7,ATTTTGACTTTTTGGTTGCGCTATTTGATTACTCGTCTTACGGAGTCACCTAGTGCAG,19400 fluorescence intensity (a.u.)
8,GATCGTGGAATTAATTCCACCTTAGTTGTTATGGGCGGGTCGGAGTCACCTAGTGCAG,11400 fluorescence intensity (a.u.)
9,CTGTATTCATTAGGGTGGGACTGTATACTATAGTTATTATCGGAGTCACCTAGTGCAG,15700 fluorescence intensity (a.u.)
10,TTCATCGTAAACGTTACTTCTCGTTATAAATTGATTTTTTCGGAGTCACCTAGTGCAG,10100 fluorescence intensity (a.u.)
11,TATTTTTGGGTTGGGTTTGGGTTGGGTTGGGTCGAGTTGGCGGAGTCACCTAGTGCAG,26100 fluorescence intensity (a.u.)
12,CACCTGACCCATTCTTGCTTACCTTATATTTAGCATACTCCGGAGTCACCTAGTGCAG,8160 fluorescence intensity (a.u.)
13,TTATCTAGATTCGTATTACTAGGATGTGTCTCGTTCAACCCGGAGTCACCTAGTGCAG,8780 fluorescence intensity (a.u.)
14,GAGGAGGGACTCGGGGCGGGAGGAAGACGGCGAGGAGGGGCGGAGTCACCTAGTGCAG,16500 fluorescence intensity (a.u.)
15,ACTTATATTTTTTTAACGTTTGATTGTTCGTCTTATTAAACGGAGTCACCTAGTGCAG,9470 fluorescence intensity (a.u.)
16,CGTCGATGCCAATACAATAACCATCATCATCATCATCATTCGGAGTCACCTAGTGCAG,8210 fluorescence intensity (a.u.)
17,TGGTGGTGGTTGTGGTTGGGTTGGTGTCTGTCTTTTGTACCGGAGTCACCTAGTGCAG,16300 fluorescence intensity (a.u.)
18,ACAAATGGTCAAACGTTGGTCGAAAAGTCAACGGCGTCATCGGAGTCACCTAGTGCAG,13700 fluorescence intensity (a.u.)
19,GTGTTCTCATTGTATTGGGTATTCAAATGTTTTGTAATATCGGAGTCACCTAGTGCAG,9730 fluorescence intensity (a.u.)
20,GACACTAATGTGTGTGAAGGGGAGATTGTTGAATGGTTCCCGGAGTCACCTAGTGCAG,65200 fluorescence intensity (a.u.)
21,GAAGTGAATAGTAGAGGGTTTTGATGGGTTGGGAAGAGAACGGAGTCACCTAGTGCAG,11200 fluorescence intensity (a.u.)
